An excerpt weighted towards active compounds, which were near 11% of everything screened.
3T3 cytotox = cytotoxic compounds in NIH 3T3 cells; NIH 3T3 viability, CellTiter-Glo ATP luminescence, 48-72 h; Potency, µM (titrated, usually from 96.7 µM), without a hit: at the highest dose activity change, negative = cytotoxicity, hits mostly inhibitors; 94,000 tested, 4.3% active; AID 1345082; note: nearly all actives have a fitted effect of over 55% in size
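Cytotoxicity was measured by CellTiter-Glo ATP luminescence after 48 or 72 h compound exposure at 37 °C. Mouse NIH 3T3 fibroblasts were seeded at 400 cells/well and dosed by 23 nL pin transfer.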
hNpr1 antagonist = blocks ANP-stimulated signaling of human Npr1 receptor; P16066; HEK293 hNpr1 GloSensor cGMP, ANP-stimulated luminescence; 76,000 tested, 1.6% active; Potency, µM (doses to about 46.3 µM), for the others: top-dose activity change, negative = inhibition, usual class: inhibitors; calls by dose curve; note: nearly all actives have a fitted effect of over 60% in size
Target sequence (P16066 whole entry, looked up): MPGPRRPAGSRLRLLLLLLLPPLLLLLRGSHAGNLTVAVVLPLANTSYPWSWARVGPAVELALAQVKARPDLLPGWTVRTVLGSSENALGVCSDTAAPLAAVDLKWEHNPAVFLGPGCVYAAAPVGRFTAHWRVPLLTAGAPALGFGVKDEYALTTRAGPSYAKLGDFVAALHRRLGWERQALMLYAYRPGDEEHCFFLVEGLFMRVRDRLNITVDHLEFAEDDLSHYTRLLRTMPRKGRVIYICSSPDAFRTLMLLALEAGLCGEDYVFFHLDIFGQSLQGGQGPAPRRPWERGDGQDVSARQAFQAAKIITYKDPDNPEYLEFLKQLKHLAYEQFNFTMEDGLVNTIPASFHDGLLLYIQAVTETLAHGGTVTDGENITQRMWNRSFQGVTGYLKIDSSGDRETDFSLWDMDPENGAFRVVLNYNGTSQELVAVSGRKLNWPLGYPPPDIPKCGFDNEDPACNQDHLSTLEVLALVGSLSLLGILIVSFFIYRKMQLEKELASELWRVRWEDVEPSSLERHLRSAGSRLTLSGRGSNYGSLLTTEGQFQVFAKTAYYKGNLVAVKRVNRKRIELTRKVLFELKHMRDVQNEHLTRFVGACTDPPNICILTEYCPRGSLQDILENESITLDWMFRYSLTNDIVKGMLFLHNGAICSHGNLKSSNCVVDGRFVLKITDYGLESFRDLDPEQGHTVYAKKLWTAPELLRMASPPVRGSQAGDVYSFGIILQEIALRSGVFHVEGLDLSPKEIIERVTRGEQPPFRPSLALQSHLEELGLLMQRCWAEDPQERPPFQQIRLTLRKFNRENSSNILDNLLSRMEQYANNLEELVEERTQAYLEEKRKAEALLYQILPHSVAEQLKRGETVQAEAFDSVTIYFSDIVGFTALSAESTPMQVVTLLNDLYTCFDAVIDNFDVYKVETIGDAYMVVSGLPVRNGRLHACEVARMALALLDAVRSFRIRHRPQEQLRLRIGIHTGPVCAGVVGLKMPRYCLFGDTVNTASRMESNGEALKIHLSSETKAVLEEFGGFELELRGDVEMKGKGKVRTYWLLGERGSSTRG
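HEK293 cells stably expressing human Npr1 and cGMP GloSensor pGS-40F, loaded 2 h with 2% GloSensor reagent, given compound 30 min at room temperature. Luminescence read before and 20 min after 0.1 nM hNppA.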
FLuc inh = Photinus pyralis luciferase inhibition | purified P. pyralis luciferase, luminescence, biochemical | P08659 | 76,000 tested, 2.5% active | Potency, µM (doses to about 115 µM), most hits filed as inhibitors; note: nearly all actives have a fitted effect of over 65% in size
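Luminescence read by CCD imager after adding enzyme (10nM final) to wells holding compound, titrated in qHTS. Substrates 10uM each D-luciferin and ATP; buffer 50mM Tris acetate pH 7.5, 10mM Mg acetate, Tween-20, BSA.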
HEK293 tox = HEK 293 cell cytotoxicity | HEK 293 viability, ATP luminescence (CellTiter-Glo), 48-72 h | Potency, µM (series often up to 115 µM), without a hit: at the top dose activity change, negative = cytotoxicity, most hits filed as inhibitors | 94,000 tested, 6.6% active | AID 1345083; note: nearly all actives have a fitted effect of over 60% in size
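Pintool-delivered compounds were incubated with HEK 293 cells (250 cells/well) at 37 degree Celsius for 48 or 72 hr. ATP-dependent luminescence (CellTiter-Glo) then reported remaining viable cells.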
The depositor's hits bear a star; [ ] = remark or other dose. Unless noted, calls come from the whole dose curve; as a rule, active = well fitted curve in the direction sought with a large enough effect; inconclusive = small, poorly fitted or top-dose-only effect, or another doubt; inactive = no such curve, though single readings can be large; an effect the other way counts as inactive or inconclusive. % is set by controls: 0 for no effect and ±100 for the full control effect; potency is the fitted concentration of half-maximal effect.

How did Cc1ccc(-c2nc(C(=O)N3CCN(c4cccc(C)c4)CC3)no2)cc1 do in these assays?
3T3 cytotox: inconclusive; hNpr1 antagonist: 4.4%; FLuc inh: 17.8µM*; HEK293 tox: inconclusive

How did Cc1csc(NC(=O)[C@@H]2C[C@H](c3ccc(F)cc3)N(Cc3ccccc3Cl)C2)n1 do in these assays?
3T3 cytotox: inconclusive; hNpr1 antagonist: inconclusive; FLuc inh: inactive; HEK293 tox: inconclusive

What do the screens show for `COc1ccc(Cn2c3c(c(=O)n2Cc2ccccc2)CCN(C(=O)c2cccc(N(C)C)c2)C3)cc1`?
3T3 cytotox: inconclusive; hNpr1 antagonist: 1.8%; FLuc inh: inactive; HEK293 tox: -28.5%

What do the screens show for `COC(=O)[C@@H]1Cc2c([nH]c3ccccc23)[C@H]2C[C@@H](NC[C@H]3CCCO3)C[C@@H](c3ccccc3F)N21`?
3T3 cytotox: 79.4µM*; hNpr1 antagonist: 5.4%; FLuc inh: inactive; HEK293 tox: 79.4µM*

Results for COc1ccc(-c2cc(N3CCCN(C(=O)C4CCCC4)CC3)n[nH]2)cc1 ?
3T3 cytotox: -18.2%; hNpr1 antagonist: -0.4%; FLuc inh: inconclusive; HEK293 tox: inconclusive

How did COCCCn1c(=O)c(C(=O)N2CCN(C(=O)Cc3ccccn3)CC2)nc2cccnc21 do in these assays?
3T3 cytotox: -2.9%; HEK293 tox: inactive

What do the screens show for `CC1Oc2ccc(NC(=O)Cc3ccc(F)cc3)cc2CN(Cc2ccccc2F)C1=O` (stereo not given)?
3T3 cytotox: inconclusive; hNpr1 antagonist: -19.1%; FLuc inh: inconclusive; HEK293 tox: inconclusive

How did Fc1ccccc1CN1CCC[C@H]1c1nc(-c2ccnc(N3CCOCC3)c2)no1 do in these assays?
3T3 cytotox: inconclusive; hNpr1 antagonist: -24.4%[70.6 µM]; FLuc inh: inactive; HEK293 tox: 89.1µM*

What do the screens show for `CN(C)c1ccc(-c2noc([C@@H]3CCCN3Cc3nc4ccccc4n3C)n2)cn1`?
3T3 cytotox: inconclusive; hNpr1 antagonist: 2.2%[70.6 µM]; FLuc inh: inactive; HEK293 tox: 112µM*

How did COc1ccc(Nc2nccc3c(=O)cc(N4CCOCC4)oc23)cn1 do in these assays?
3T3 cytotox: 89.1µM*; hNpr1 antagonist: 9.4%[70.6 µM]; FLuc inh: inactive; HEK293 tox: -31.9%[172 µM]

What do the screens show for `COCCN1CCNc2cc(NCc3ccccc3)ncc2C1`?
3T3 cytotox: inconclusive; hNpr1 antagonist: 0.7%[70.6 µM]; FLuc inh: inactive; HEK293 tox: inconclusive

What do the screens show for `COc1cccc(CN2Cc3nc(-c4c(C)noc4C)ccc3OCC2=O)c1`?
3T3 cytotox: 39.8µM*; hNpr1 antagonist: -7.0%[70.6 µM]; FLuc inh: inactive; HEK293 tox: inconclusive

Results for F[C@@H]1CN(Cc2ccc(C(F)(F)F)cc2)C[C@@H]1OCc1nc2ccncc2[nH]1 ?
3T3 cytotox: inconclusive; hNpr1 antagonist: inconclusive; FLuc inh: inactive; HEK293 tox: inconclusive

What do the screens show for `COc1ccc(-c2cc(-c3ccc4c(c3)C(=O)NC4)cn3cncc23)cc1`?
3T3 cytotox: inconclusive; hNpr1 antagonist: -2.3%[70.6 µM]; FLuc inh: inactive; HEK293 tox: inconclusive

How did c1ccc2[nH]c(N3CCN(Cc4cc5n(n4)CCCNC5)CC3)nc2c1 do in these assays?
3T3 cytotox: 0.8%; hNpr1 antagonist: 3.1%; FLuc inh: inactive; HEK293 tox: inactive

How did CC(C)C[C@@H]1N[C@H](C(=O)NC2CCC2)Cc2c[nH]c3cccc1c23 do in these assays?
3T3 cytotox: 50.1µM*; hNpr1 antagonist: 3.4%[70.6 µM]; FLuc inh: inactive; HEK293 tox: 44.7µM*

What do the screens show for `CCOc1ccc(CN2CC[C@@](C)(O)[C@H](N3CCCC3)C2)cc1`?
3T3 cytotox: inconclusive; hNpr1 antagonist: 0.2%; FLuc inh: inactive; HEK293 tox: -10.3%

Results for O=C(NC1CCCc2c1cnn2-c1ccc(F)cc1F)c1c(F)cccc1Cl (stereo not given) ?
3T3 cytotox: inconclusive; hNpr1 antagonist: inconclusive; FLuc inh: inactive; HEK293 tox: 35.5µM*

How did CCc1nc2c(c(-c3ccc(Cl)cc3)n1)CN(Cc1ccc(OC)cc1)CC2 do in these assays?
3T3 cytotox: 35.5µM*; hNpr1 antagonist: 1.6%; FLuc inh: inactive; HEK293 tox: inconclusive

How did O=C(NCC1CC1)c1cc(C2CC2)nc2onc(C3CCCN3)c12 (stereo not given) do in these assays?
3T3 cytotox: inactive; HEK293 tox: -3.3%

How did CN1CC(=O)N(c2ccc(Cl)cc2)Cc2c(NC3CCCCC3)ncnc21 do in these assays?
3T3 cytotox: inconclusive; hNpr1 antagonist: 6.2%; FLuc inh: inactive; HEK293 tox: inconclusive

What do the screens show for `CCOc1ccc(C(=O)NC2CCCN(c3cc(-c4ccccc4)[nH]n3)C2)cc1` (stereo not given)?
3T3 cytotox: inconclusive; hNpr1 antagonist: -17.0%; FLuc inh: inconclusive; HEK293 tox: inconclusive

How did CC1(c2ccccc2)N(Cc2ccccc2F)C(=O)OC12CCN(C(=O)c1cccc(C#N)c1)CC2 (stereo not given) do in these assays?
3T3 cytotox: 7.08µM*; hNpr1 antagonist: 2.4%; FLuc inh: inactive; HEK293 tox: -13.2%

How did CC(=O)NC1CCN(c2ccc3nnc(-c4ccccc4)n3n2)C1 (stereo not given) do in these assays?
3T3 cytotox: -16.2%[138 µM]; HEK293 tox: 1.1%[172 µM]

What do the screens show for `COc1ccc(CN[C@@H]2C=C[C@@H](c3c(C)nn(-c4ccccc4)c3C)C2)cc1`?
3T3 cytotox: 50.1µM*; hNpr1 antagonist: -19.3%[70.6 µM]; FLuc inh: inconclusive; HEK293 tox: 28.2µM*

How did O=C(c1ccc(C(F)(F)F)cc1)N1CCC2(C1)C(=O)N(Cc1ccccc1)c1ccccc12 (stereo not given) do in these assays?
3T3 cytotox: 25.1µM*; hNpr1 antagonist: inconclusive; FLuc inh: inactive; HEK293 tox: 22.4µM*

What do the screens show for `O=C(c1ccc(F)cc1)N1CCN(CCn2nc3n(c2=O)CCCC3)CC1`?
3T3 cytotox: -25.4%; HEK293 tox: -23.1%

Results for COc1ccccc1CC(=O)N1CCCc2ncc(C(=O)N3CCCC[C@@H]3Cc3ccccc3)cc21 ?
3T3 cytotox: -35.2%; hNpr1 antagonist: 0.1%; FLuc inh: inactive; HEK293 tox: inconclusive

Results for O=c1c2nc(-c3ccsc3)ccc2ncn1-c1ccc(F)cc1F ?
3T3 cytotox: 44.7µM*; hNpr1 antagonist: -0.9%[70.6 µM]; FLuc inh: inactive; HEK293 tox: 100µM*

What do the screens show for `COc1cncc(CN2CCC3(CC2)OC(=O)N(Cc2csc(C)n2)C3(C)c2ccccc2)c1` (stereo not given)?
3T3 cytotox: inconclusive; hNpr1 antagonist: 4.6%; FLuc inh: inactive; HEK293 tox: -17.4%

How did COc1cccc(-c2ccc3ncn(-c4ccc(F)cc4F)c(=O)c3n2)c1 do in these assays?
3T3 cytotox: 50.1µM*; hNpr1 antagonist: 6.1%[70.6 µM]; FLuc inh: inconclusive; HEK293 tox: inconclusive

How did CC(C)NC(=O)[C@H]1CN(Cc2ccccc2)C[C@H]1C(=O)O do in these assays?
3T3 cytotox: -26.7%; HEK293 tox: -12.1%

What do the screens show for `O=C(NC1CCCC1)c1csc(N2CCN(c3cccc(Cl)c3)CC2)n1`?
3T3 cytotox: inconclusive; hNpr1 antagonist: -18.8%; FLuc inh: inactive; HEK293 tox: 35.5µM*

What do the screens show for `C=CCN1C[C@H]2COc3cc(OC)ccc3[C@H]2N(C(=O)c2ccc(F)cc2)CCC1=O`?
3T3 cytotox: inconclusive; HEK293 tox: -3.8%

Screens from PubChem.
